This passage reports Percent Effect results from ChEMBL document CHEMBL3988442, “University of Dundee, Small-Polar-MMV Screening Library” (2021).

This assay has as its target Shiga toxin 2 (Escherichia coli O157:H7) (UniProt P09385+P09386). The assay can be described thus: E. coli 0.157:H7 Shiga Toxin SOP - stx2 screening assay. It counts as functional. Also on record: scale not given: direction of the effect not stated beside the values. As to conditions: 30 µM.
Regarding `COc1ccc(F)cc1C(C)NC(=O)Nc1nnc(C)s1` (centres undefined), the Percent Effect is 15.6%.
Consider `Cc1c(Br)cccc1C(=O)NC(C)CN1CCCC1=O` (centres undefined), for which the Percent Effect was determined as 1.67%.
Regarding `COc1cc(C)nc(N2CCN(C(=O)CNC(C)(C)C)CC2)n1`, the Percent Effect is -32.2%.
The figure for `CN1CC(=O)N(c2ccccc2)CC12CCN(CC1CC1)C2` (centres undefined) is -5.63%.
Then `CC(Cc1ccco1)NC(=O)Nc1ccc(S(C)(=O)=O)nc1` (centres undefined), with -17.3%.
The figure for `O=C(c1cnc(-c2cccs2)s1)N1CCCN2CCCC2C1` (centres undefined) is 1.08%; for `CCc1c(C)nn(CCNC(=O)C2CCCN(C(=O)N(C)C)C2)c1C` (centres undefined) it is 20%; for `Cn1cnnc1C1CCCN(C(=O)NCc2cc[nH]n2)C1` (centres undefined) it is 12.3%.
On to `CC(=O)NCCNC(=O)c1cnc(-c2ccccc2)nc1`, for which the Percent Effect is -11.3%.
